# HTT ATP protect = cytoprotection in Huntington HTT-Q103 PC12 cell model | PC12 HTT-Q103 induced, cytoprotection, ATP luminescence, 40 h | Potency, µM (series often up to 56.4 µM), for the others: cytoprotection (ATP increase), usual class: activators | 230,000 compounds, 0.14% hits; note: % of control where 0% means no effect; nearly all actives have a fitted effect of over 45% in size
#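 ATP quantification (ATPlite) reports survival of PC12 cells in which tebufenozide, 100 nM final, switches on Htt exon 1 with 103 glutamines linked to GFP; compounds are titrated.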
# HPGD block = inhibitors of human 15-hydroxyprostaglandin dehydrogenase (HPGD) | 150,000 compounds, 4.3% hits | purified HPGD, NADH fluorescence kinetic, PGE2 substrate | Potency, µM, for inactives: at the highest dose activity change, negative = inhibition, actives largely listed as inhibitors | AID 894 | P15428; active = well fitted inhibition curve with a large enough effect, not every such curve was filed as active; inconclusive = small, poorly fitted or top-dose-only effect, or another doubt; inactive = no such curve, though single readings can be large or run the other way; note: % is set by controls: 0 for no effect and ±100 for the full control effect
# Target sequence (P15428 whole entry, looked up): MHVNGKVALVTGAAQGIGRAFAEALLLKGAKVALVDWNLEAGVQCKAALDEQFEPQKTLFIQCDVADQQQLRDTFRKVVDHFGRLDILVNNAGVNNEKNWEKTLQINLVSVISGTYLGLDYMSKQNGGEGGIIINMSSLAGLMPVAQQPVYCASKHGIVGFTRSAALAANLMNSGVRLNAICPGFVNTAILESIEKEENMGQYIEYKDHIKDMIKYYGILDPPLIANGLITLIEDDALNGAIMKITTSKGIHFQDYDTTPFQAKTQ
#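 NADH formation kinetics: reaction with 30 uM PGE2 and 1 mM NAD+ (final), 20 nM enzyme, Tris-HCl pH 8 with Tween 20, after 15 min compound preincubation at room temperature. Fluorescence change, last versus first of five reads.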
# KinaseGlo FLuc = counter-screen: inhibitors of Kinase-Glo firefly luciferase. Q27757. Kinase-Glo luciferase, ATP luminescence, 8 min. Potency, µM (titrated, usually from 38.3 µM), for inactives: top-dose activity change, negative = inhibition, usual class: inhibitors. 200,000 compounds, 0.28% hits; note: % is set by controls: 0 for no effect and ±100 for the full control effect; nearly all actives have a fitted effect of over 60% in size
#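 Luminescence was the read-out, taken after 8-minute incubation at ambient temperature. Luciferase turned over luciferin with 10 uM ATP in imidazole pH 7.2 buffer containing KCl, MgCl2, Tween 20 and BSA.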
# ALDH1A1 inh = ALDH1A1 (human) enzyme inhibition | Purified ALDH1A1, NADH fluorescence, propionaldehyde substrate | Potency, µM (titrated, usually from 75.3 µM), inactives show top-dose activity, negative = inhibition, actives largely listed as inhibitors | 220,000 compounds, 7.3% hits | AID 1030 | P00352; active = well fitted inhibition curve with a large enough effect, not every such curve was filed as active; inconclusive = small, poorly fitted or top-dose-only effect, or another doubt; inactive = no such curve, though single readings can be large or run the other way;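 note: plate controls were no enzyme wells and a reference inhibitor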
# HttQ103 aggreg = inhibitors of mutant huntingtin aggregate formation in PC12 cells. PC12 HttQ103-GFP aggregates, Acumen cytometry, 40 h. Potency, µM (series often up to 46.1 µM), inactives show at the highest dose activity change, negative = inhibition, hits mostly inhibitors. 220,000 compounds, 1.1% hits; note: % is set by controls: 0 for no effect and ±100 for the full control effect; nearly all actives have a fitted effect of over 60% in size
#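 Compounds (qHTS titration) were added to PC12 cells expressing an ecdysone-driven HTT exon 1 Q103–GFP fusion after induction with 100 nM tebufenozide. Aggregate formation was measured as GFP objects in cell lysates.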
# LMNA splice mod = LMNA splicing modulation; HeLa LMNA splicing GFP/RFP minigene ratio, 48 h; Potency, µM (titrated, usually from 46.1 µM), without a hit: at the top dose ratio change, negative = inhibition, hits mostly inhibitors; 200,000 compounds, 0.01% hits; AID 1487; active = well fitted inhibition curve with a large enough effect in the signal ratio, with a control signal flat, not every such curve was filed as active; inconclusive = small, poorly fitted or top-dose-only effect, or effect the other way, or a change in a side signal; the % refers to the signal ratio; note: % is set by controls: 0 for no effect and ±100 for the full control effect
#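 S3 HeLa cells stably expressing lamin A-EGFP splicing minigene plus DsRed2, 600 cells/well, 48 h compound exposure at 37C. Laser-scanning cytometry; analysed as GFP (500-530 nm)/RFP (575-640 nm) total intensity ratio; 0.5% DMSO vehicle.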
# Active calls of the source: *; ? = inconclusive; . = not tested or not shown; [ ] = dose if it differs, or a comment. This is a sample that favours compounds with a hit; in the whole collection about 9% have one here. Unless noted, calls come from the whole dose curve; as a rule, active = well fitted curve in the direction sought with a large enough effect; inconclusive = small, poorly fitted or top-dose-only effect, or another doubt; inactive = no such curve, though single readings can be large; an effect the other way counts as inactive or inconclusive. Potency is the fitted concentration of half-maximal effect.
SMILES,HTT ATP protect,HPGD block,KinaseGlo FLuc,ALDH1A1 inh,HttQ103 aggreg,LMNA splice mod
COc1c(O)c(O)cc2c1oc1c3ccccc3oc(=O)c21,-13%,13µM*,2%,?,.,.
C=C1CCC2C(C)(C)[C@H](O)CC[C@@]2(C)[C@@H]1COc1cc(=O)oc2ccccc12 (some centres not stated),.,-3%,4%,?,-25%,?
Cc1ccc(S(=O)(=O)/N=C2/C=C(Sc3ncn[nH]3)C(=O)c3ccccc32)cc1,-81%[10 µM],0.89µM*,-1%,13µM*,3.2µM*,?
COc1ccc(OCc2nn3c(-c4ccco4)nnc3s2)cc1,-12%[0.074 µM],.,.,32µM*,2%,-16%
CC(=O)c1ccc(-n2cc(-c3ccc(C(C)(C)C)cc3)[n+]3c2SCCC3)cc1,-49%,.,8%,8%,10µM*,-21%[46 µM]
O=C(O)CCc1nn2c3ccccc3nc2n(-c2ccccc2)c1=O,-6%,-10%,-3%,1%,-2%,13%
Cn1c(SCC(=O)Nc2ccc3nc(SCC(=O)NC4CC4)sc3c2)nnc1-c1ccccc1,-2%[10 µM],3.5µM*,2%,10µM*,-1%,-12%
O=[N+]([O-])c1ccc(NC(=S)N/C(=N/CS(=O)(=O)c2ccccc2)c2ccccc2)cc1,-10%,28µM*,6%,28µM*,?,5%
O=C(NC(=S)Nc1nc(-c2ccccc2)cs1)c1cccs1,-40%[10 µM],-29%,9%,-3%,1%,2%
COCCNC(=O)CCc1nc(-c2ccccc2)no1,-12%[0.074 µM],16µM*,-2%,2%,-2%,-12%
Cc1ccccc1Nc1nc(N)nc(COC(=O)c2cccc(S(=O)(=O)NCc3ccccc3)c2)n1,20%[10 µM],28µM*,-1%,11%,0%,-9%
O=C(/C=C/c1ccc(Br)o1)NCCCN1CCOCC1,-11%,.,-2%,2µM*,-5%,.
O=C(Nc1ccccc1C(=O)N/N=C/c1ccco1)c1ccc(Cl)cc1,0%[10 µM],-14%,13µM*,6%,-26%,-17%
CCOC(=O)C1=C(c2ccccc2)N=C2SCC(=O)N2C1c1ccc2c(c1)OCO2 (configuration not stated),-13%,-18%,0%,13µM*,-7%,15%
CN(CCc1ccccn1)C(=O)Nc1ccc(Cl)cc1,-25%,-4%,-1%,-1%,19%,4%
CC(C)OC(=O)CC(=O)CSc1nc2c(c(-c3cccs3)c1C#N)CCC2,-4%[1.9 µM],-5%,1%,?,11µM*,-2%
CC(C)C1OC2c3cccc4cccc(c34)C2N1c1ccccc1 (configuration not stated),9%[10 µM],-7%,3%,25µM*,-11%,-11%
Cc1noc(C)c1C(=O)N1CCC[C@@]2(CCN(c3ncccn3)C2)C1,-16%,-17%,0%,7%,.,.
O=C(COc1ccc(Br)cc1)NNC(=S)NC(=O)c1ccccc1[N+](=O)[O-],4%[10 µM],-4%,-5%,-8%,10%,?
COC(c1ccccc1)c1nnc(CCC(=O)N(C)CCCC2CCCC2)o1 (configuration not stated),15%[10 µM],.,-1%,9%,3%[9.22 µM],8%[46 µM]
O=C1C(Nc2ccccc2)=CC(=O)c2ncccc21,-187%,.,.,16µM*,.,.
O=C1N=C(N2CCC(Cc3ccccc3)CC2)S/C1=C/c1cn[nH]c1-c1ccccc1,-18%,25µM*,-1%,-8%,-5%,7%
CC(C)C(=O)Nc1ccc(C(=O)N2CCN(C(=O)c3ccco3)CC2)cc1,-24%,-9%,-3%,-20%,0%,10%
COc1ccc(NC(=S)NCCc2ccc(S(N)(=O)=O)cc2)c(OC)c1,.,.,-1%,22µM*,-8%,.
O=C(CNC(=O)c1ccccc1F)N/N=C/c1cc(Br)ccc1OC(=O)/C=C/c1ccco1,.,-28%,-4%,?,10µM*,?
SMILES,HTT ATP protect,HPGD block,KinaseGlo FLuc,ALDH1A1 inh,HttQ103 aggreg,LMNA splice mod
COc1cccc(C(=O)Nc2ccc(C(=O)OCc3cc(=O)n4cc(C)sc4n3)cc2)c1,.,.,.,.,.,5%[46 µM]
Cc1ccc(NC(=O)C2CCN(S(=O)(=O)c3cccc4nonc34)CC2)nc1,-8%,.,.,?,-5%,?
C#CCCCO/N=C1/[C@H]2O[C@@H]2[C@@H](O)[C@H]2[C@H]1CCn1c(=O)n([C@@H](CC)c3ccccc3)c(=O)n12,14%[10 µM],.,.,-9%[13.5 µM],.,.
COc1ccc2sc(C)[n+](C)c2c1,11µM*,.,.,?,-21%,.
Cc1ccc(SCCC(=O)N2CCOCC2)cc1,-19%[0.074 µM],-6%,-1%,8%,-3%,-2%
Cc1ccc(O)c(-c2cc(C(F)(F)F)[nH]n2)c1,-31%,14µM*,1%,8%,-16%,5%
CC(=O)c1cccc(NC(=O)C2CCCCC2)c1,-13%,-12%,-1%,8.9µM*,-4%,7%
COc1cc(C2NCC(c3ccc(Cl)cc3Cl)c3c2[nH]c2ccccc32)cc(OC)c1OC (configuration not stated),5%[10 µM],-11%,4%,?,?,?
O=C(c1nc2ccc(Cl)cn2c1CNCCn1ccnc1)N1CCCCCCC1,-8%[10 µM],.,-2%,?,18%[9.22 µM],?
O=C(c1ccc(F)cc1)C1CCN(CCn2c(=S)[nH]c3ccccc3c2=O)CC1,-2%,14µM*,-1%,-2%,17%,.
CCCN1Cc2cccc(C(=O)NC(CC(=O)OCC)c3ccc(C)cc3)c2C1=O (configuration not stated),-30%,.,.,13µM*,23%,.
O=C(NC(=S)Nc1ccc(C(F)(F)F)cc1)c1csnn1,-4%[10 µM],.,-1%,?,12%,.
COC(=O)c1[nH]c2ccc(C)cc2c1NC(=O)CN1CCN(c2ccccc2)CC1,-76%[0.074 µM],?,-1%,?,?,-10%
CCC(=O)N1CCc2cc(S(=O)(=O)NCCC(=O)N3CCc4ccccc4C3)ccc21,-92%,-1%,2%,18µM*,?,?
O=C(O)CSc1nnc(-c2ccncc2)n1CCc1ccccc1,?,-3%,1%,8%,-1%,-5%
CCOc1ccc(NC(=O)CSc2nc3ccsc3c(=O)n2CC)cc1,.,.,.,.,.,9%[46 µM]
